Screens (PubChem BioAssay)
CYP2C19 act = human CYP2C19 activators, primary screen, biochemical, luminescence; Cytochrome P450 2C19 (Homo sapiens), P33261; recombinant CYP2C19, luciferin-H EGE luminescence; hits give high values; 0 = fully inhibited enzyme, 1 = untreated enzyme; activation factor at 5 µM; 96,000 tested, under 10 active;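 active = activation factor of at least 2 at 5 µM in the primary screen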
CYP2C9 act = human CYP2C9 activators, primary screen, biochemical, luminescence | Cytochrome P450 2C9 (Homo sapiens), P11712 | recombinant CYP2C9, luciferin-H conversion; hits give high values; factor 1 = untreated enzyme, 0 = blocked | activation factor at 5 µM | 1.4% of 96,000 active | AID 1024, 2008;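 active = activation factor of 2 or more for CYP2C9 at a 5 µM dose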
Cav32 inh = Cav3.2 calcium influx blockers – cell-based, Fluo-4 calcium fluorescence, FDSS, MLSMR library, primary screen; Voltage-dependent T-type calcium channel subunit alpha-1H (Homo sapiens), O95180; Cav3.2-expressing cells; hits give low values; B-score at 10 µM; 4% of 100,000 active; AID 449739, 2010;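 active = single-dose well whose peak fluorescence ratio is a statistical outlier from its plate by either plate-standardised score or position-corrected B-score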
Target sequence (O95180 whole entry, looked up): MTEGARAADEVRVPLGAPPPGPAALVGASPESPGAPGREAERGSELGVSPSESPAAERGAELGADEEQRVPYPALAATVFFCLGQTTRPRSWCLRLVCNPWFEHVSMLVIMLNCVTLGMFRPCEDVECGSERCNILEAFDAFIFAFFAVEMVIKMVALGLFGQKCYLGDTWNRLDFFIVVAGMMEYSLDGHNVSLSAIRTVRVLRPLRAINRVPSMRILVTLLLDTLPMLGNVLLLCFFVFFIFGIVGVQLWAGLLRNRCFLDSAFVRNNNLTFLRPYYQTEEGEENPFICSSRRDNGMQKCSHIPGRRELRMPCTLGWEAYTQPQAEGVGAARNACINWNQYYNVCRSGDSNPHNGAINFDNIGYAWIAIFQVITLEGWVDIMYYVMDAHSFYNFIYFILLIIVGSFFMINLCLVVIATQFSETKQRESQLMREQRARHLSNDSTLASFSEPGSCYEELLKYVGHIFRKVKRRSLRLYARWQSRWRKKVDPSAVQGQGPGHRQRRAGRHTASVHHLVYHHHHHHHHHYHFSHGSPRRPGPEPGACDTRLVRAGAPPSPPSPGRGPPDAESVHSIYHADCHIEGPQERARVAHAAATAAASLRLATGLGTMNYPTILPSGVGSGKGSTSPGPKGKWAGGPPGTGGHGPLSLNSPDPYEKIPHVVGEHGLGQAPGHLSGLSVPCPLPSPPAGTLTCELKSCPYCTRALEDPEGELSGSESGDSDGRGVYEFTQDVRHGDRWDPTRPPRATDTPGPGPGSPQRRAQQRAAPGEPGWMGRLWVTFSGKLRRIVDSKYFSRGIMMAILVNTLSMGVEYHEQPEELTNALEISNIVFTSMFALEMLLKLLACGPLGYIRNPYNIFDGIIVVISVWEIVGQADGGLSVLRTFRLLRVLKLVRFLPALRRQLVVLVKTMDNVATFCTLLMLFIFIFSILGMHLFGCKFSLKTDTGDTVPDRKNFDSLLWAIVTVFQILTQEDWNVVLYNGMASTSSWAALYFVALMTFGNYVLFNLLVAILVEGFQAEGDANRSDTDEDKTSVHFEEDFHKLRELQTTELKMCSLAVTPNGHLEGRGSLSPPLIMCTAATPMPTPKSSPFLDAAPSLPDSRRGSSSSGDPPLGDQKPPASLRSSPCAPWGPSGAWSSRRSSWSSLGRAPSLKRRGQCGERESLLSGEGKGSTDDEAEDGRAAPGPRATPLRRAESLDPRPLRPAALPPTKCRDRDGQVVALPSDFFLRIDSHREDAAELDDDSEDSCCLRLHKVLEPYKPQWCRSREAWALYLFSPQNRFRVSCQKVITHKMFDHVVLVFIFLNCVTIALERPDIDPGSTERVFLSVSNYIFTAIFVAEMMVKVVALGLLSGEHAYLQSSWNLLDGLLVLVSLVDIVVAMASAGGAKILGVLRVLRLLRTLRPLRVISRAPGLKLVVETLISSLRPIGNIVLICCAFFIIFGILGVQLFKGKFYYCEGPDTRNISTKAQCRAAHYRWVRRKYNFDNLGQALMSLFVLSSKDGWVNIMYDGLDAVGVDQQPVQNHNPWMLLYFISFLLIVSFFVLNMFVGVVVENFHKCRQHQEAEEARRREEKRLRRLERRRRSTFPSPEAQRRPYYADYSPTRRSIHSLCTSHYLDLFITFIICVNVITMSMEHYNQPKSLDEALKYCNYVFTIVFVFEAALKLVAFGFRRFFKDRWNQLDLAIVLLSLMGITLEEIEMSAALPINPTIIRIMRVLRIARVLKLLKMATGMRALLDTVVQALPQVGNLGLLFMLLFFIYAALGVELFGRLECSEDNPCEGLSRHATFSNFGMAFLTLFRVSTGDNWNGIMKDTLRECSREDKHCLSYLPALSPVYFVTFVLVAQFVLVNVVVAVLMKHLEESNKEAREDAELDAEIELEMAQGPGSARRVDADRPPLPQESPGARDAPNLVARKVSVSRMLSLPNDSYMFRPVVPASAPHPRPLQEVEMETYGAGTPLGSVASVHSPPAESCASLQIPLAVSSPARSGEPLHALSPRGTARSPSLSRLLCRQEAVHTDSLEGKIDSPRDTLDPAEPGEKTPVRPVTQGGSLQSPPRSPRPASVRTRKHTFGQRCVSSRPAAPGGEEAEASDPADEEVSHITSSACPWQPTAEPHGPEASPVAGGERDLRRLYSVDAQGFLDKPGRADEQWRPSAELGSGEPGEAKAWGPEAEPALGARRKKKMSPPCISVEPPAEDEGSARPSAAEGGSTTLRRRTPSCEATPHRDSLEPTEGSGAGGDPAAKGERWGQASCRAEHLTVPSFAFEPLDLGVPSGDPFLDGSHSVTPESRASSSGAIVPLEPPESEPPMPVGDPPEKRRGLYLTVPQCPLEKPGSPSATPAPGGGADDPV
CYP2C9 inhib = blockers of cytochrome P450 2C9 activity – biochemical, luminescence, ADME assay, primary screen; P11712; CYP2C9 Supersomes, luciferin-H conversion; inhibition, % at 5 µM; 20% of 96,000 active;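 active = blocking of liver enzyme CYP2C9 beyond about 50% at 5 µM, limit read from the data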
CYP2C19 inh = blockers of cytochrome P450 2C19 activity – biochemical, luminescence, ADME assay, primary screen; P33261; CYP2C19 Supersomes, luciferin-H EGE luminescence, 30 min; inhibition, % at 5 µM; 21% of 96,000 active;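 active = CYP2C19 inhibition above a set limit at 5 µM in the primary screen, cut at about 50% in these data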
A number is an active result; i = inactive; nt = no result shown. Sampled rows, rich in hits. Any-hit rate of the full collection: about 27%.

SMILES	CYP2C19 act	CYP2C9 act	Cav32 inh	CYP2C9 inhib	CYP2C19 inh
COc1cccc(/C=N/NC(=O)c2ccc(OCc3cccc(Br)c3)cc2)c1	i	i	-6	84	i
O=C(NCCCCCCNC(=O)C1CCCC1)C1CCCC1	nt	nt	i	nt	nt
O=C(NC1CCCCCC1)c1ccc2c(=O)n3c(nc2c1)CCCCC3	i	i	i	i	i
O=C(NCc1ccncc1)C(F)(F)C(F)(F)C(=O)NCc1ccncc1	i	i	i	93.1	i
O=C(Nc1ccc(C(F)(F)F)cc1)C1CCCN1S(=O)(=O)c1cccc2cccnc12 (stereo unspecified)	i	i	i	57	i
COc1ccc(-n2c(SCC(N)=O)nnc2-c2ccc(NS(=O)(=O)c3ccc(C)cc3)cc2)cc1	i	i	i	73	i
C=C1CCN(C(C)C(=O)O)S(=O)(=O)c2ccccc21 (stereo unspecified)	nt	nt	i	nt	nt
COc1ccc(C(c2nnnn2CC2CCCO2)N2CCN(c3cccc(C)c3C)CC2)cc1 (stereo unspecified)	i	i	-3.7	66	i
COc1cc(NC(=O)CS(=O)(=O)c2ccc(C)cc2)cc(OC)c1OC	i	i	i	i	73
CCOc1ccc(NC2=NCC(=O)N2Cc2cccs2)cc1	i	i	i	i	i
CC(=O)O[C@H]1CC(C)(C)C(=C=C/C(C)=C/C=C/C(C)=C/C=C/C=C(C)/C=C/C=C(\C)C(=O)C[C@@]23O[C@]2(C)C[C@@H](O)CC3(C)C)[C@](C)(O)C1	nt	nt	i	nt	nt
O=S(=O)(Nc1ccc2c(c1)OCO2)c1ccc(Br)s1	i	i	i	96	78
CCOCCn1c(C(C)O)nc2ccccc21 (stereo unspecified)	nt	nt	i	nt	nt
COc1cc(C(=O)N2CCC(NC(=O)C(Cc3ccc(C(C)C)cc3)NC(C)=O)CC2)cc(OC)c1OC (stereo unspecified)	i	i	i	i	i
CCCCCCCCCCCCN1[C@@H](CC(=O)OC)c2cc(F)ccc2S1(=O)=O	nt	nt	i	nt	nt
COc1cc(C(N)=O)ccc1OCc1ccccc1	i	i	i	i	i
O=C(CCCSc1nc2ccccc2[nH]1)N1CCN(c2ccc([N+](=O)[O-])cc2)CC1	i	i	i	i	i
CCc1ccc(NC2=NCC(=O)N2c2ccc3c(c2)OCCO3)cc1	nt	nt	i	nt	nt
CN(c1cccc(NC(=O)COc2ccc(Cl)cc2Cl)c1)S(C)(=O)=O	nt	nt	i	nt	nt
COCc1cc(C)nc(SCC(=O)Nc2ccc3c(c2)OCO3)c1C#N	i	i	i	i	75.7
Cc1noc(/C=C/N(C)C)c1S(=O)(=O)N1CCC(C(=O)O)CC1	i	i	i	i	i
CCC1=NC(c2ccccc2Cl)N(O)C1(C)C (stereo unspecified)	i	i	i	i	i
Nc1cc(=O)[nH]c(SCCNS(=O)(=O)c2ccccc2)n1	i	i	i	i	i
CC(=O)Oc1c(Cl)c(N2CCOCC2)c(OC(C)=O)c2ccccc12	i	i	i	i	52.0
O=C(CSc1nc2ccccc2[nH]1)c1ccc2c(c1)OCO2	i	i	i	71	92
SMILES	CYP2C19 act	CYP2C9 act	Cav32 inh	CYP2C9 inhib	CYP2C19 inh
O=C1NCC(O)=C1C=NC12CC3CC(CC(C3)C1)C2	i	i	i	i	i
CC(C)CCNC(=O)CN(C(=O)CCC(=O)Nc1ccccn1)c1ccc2c(c1)OCCO2	nt	nt	i	nt	nt
COc1cccc(-c2nn3c(-c4cc(C)[nH]n4)nnc3s2)c1	i	i	i	i	i
OC[C@@H](O)[C@@H](O[C@H]1O[C@H](CO)[C@@H](O)[C@H](O)[C@H]1O)[C@H](O)[C@@H](O)CO	nt	nt	i	nt	nt
CCC(=O)N1CCN(c2ccc(NC(=O)c3c(F)c(F)c(OC)c(F)c3F)cc2)CC1	i	i	i	i	i
Cc1ccc(C)c(N2CCN(C(=O)CCCn3c(=S)[nH]c4cc5c(cc4c3=O)OCO5)CC2)c1	i	i	-8.6	77	54
Clc1ccc(COn2nnc3ccccc32)c(Cl)c1	i	i	i	i	64
COc1ccc(S(=O)(=O)NCCC(C)C)cc1OC	i	3.4	i	i	95.8
CSc1ccc(CNc2ccc(C)c(C)c2)cc1	i	i	i	i	98
Nc1nc(-c2ccccc2)cc(C(F)(F)F)n1	i	i	i	i	i
CCCn1c(C)cc(C(=O)CSc2nnc3n(CCC)c(=O)c4ccccc4n23)c1C	i	i	nt	i	i
COC(=O)/C=C/S(=O)(=O)c1ccc(NC(C)=O)cc1	i	i	i	i	i
Cc1cc(Nc2ccc(Cl)cc2)n(-c2ccccc2)n1	i	i	i	70	59
COC(=O)c1cn(NC(=O)c2ccncc2)c(=O)c2ccccc12	i	i	i	62	i
CCn1ncc(C2=NOC(C(=O)Nc3cccnc3)C2)c1C (stereo unspecified)	i	i	i	i	i
O=C(Nc1ccc(Cl)cc1)N1CCCN(Cc2ccccc2F)C1	i	i	i	i	i
CCOc1cccc(NC(=O)C2CC(=O)N(C)C(=Nc3cccc(F)c3)S2)c1 (stereo unspecified)	i	i	-4.74	75.0	51.2
COc1ccc(N(CC(=O)N2CCc3ccccc32)S(=O)(=O)c2c(C)n[nH]c2C)cc1	i	i	i	76.4	i
COC(=O)C1CSC(C(=O)OC)N1C(=O)CN1CC(C)OC(C)C1 (stereo unspecified)	i	i	i	i	i
COc1cccc(NC(=O)CSc2nnc(-c3cccs3)n2C)c1	i	i	i	i	i
CCN1CCN(C(=O)Cn2c(=O)sc3ccccc32)CC1	i	i	i	i	i
CCCOC(=O)c1ccc(NC(=O)c2cn(CC)c3nc(C)ccc3c2=O)cc1	i	i	nt	i	i
Cc1cc(C)c(C)c(S(=O)(=O)NCc2ccc(C(=O)N3CCCCC3)cc2)c1C	nt	nt	i	nt	nt
O=C1c2ccccc2C(=O)N1CCCCSc1nnnn1-c1ccccc1	i	i	i	51	i
COc1ccc(NC(=O)CSc2nnc(-c3ccccc3)n2Cc2ccco2)c(OC)c1	i	i	i	86	91
SMILES	CYP2C19 act	CYP2C9 act	Cav32 inh	CYP2C9 inhib	CYP2C19 inh
CCC(C)NC(=O)CC1Oc2ccc(Cl)cc2NC1=O (stereo unspecified)	i	i	nt	i	i
CCOC(=O)CNC(=O)CSc1nnnn1-c1ccc(C)c(C)c1	i	2.6	i	i	i
CC(C)(CO)NCc1cc(Br)ccc1OCc1ccccc1	i	i	i	i	i
N#CC(c1nc2ccccc2nc1N1CCCCC1)S(=O)(=O)c1ccc(Cl)cc1 (stereo unspecified)	i	i	nt	i	i
CCOC(=O)CSc1nnc(CNC(=O)c2ccc(OC)cc2)n1C1CCCCC1	i	i	i	i	75
Cc1c(NS(=O)(=O)N2CCCCC2)c(=O)n(-c2ccccc2)n1C	i	i	i	i	74
O=C(CCCN1C(=O)c2ccccc2C1=O)N1CCC(c2ccccc2)C1 (stereo unspecified)	i	i	i	66.9	79.2
Cc1[nH]c2ccccc2c1C(=O)CSc1nc2ccccc2[nH]1	i	i	i	i	i
COc1ccc(C2CC(=O)c3cnc(N4CCN(Cc5ccccc5)CC4)nc3C2)cc1 (stereo unspecified)	i	i	i	94.4	79.6
CCOc1ccc(OCc2ccc(C(=O)Nc3ccc(Cl)cn3)o2)cc1	i	i	i	i	i
O=C(Nc1ccc(S(=O)(=O)N2CCOCC2)cc1)C1CCCCC1	i	i	i	i	i
Cc1ccc(C)n1NC(=O)c1ccc(Cl)cc1	i	i	i	i	i
O=C(c1ccncc1)c1ccc(NS(=O)(=O)c2ccc(Br)s2)cc1	i	i	i	99	i
Cc1nn(-c2ccccc2)nc1CNC(=O)C(C)Cc1ccccc1 (stereo unspecified)	nt	nt	i	nt	nt
